The source made the active and inactive calls. Unless noted, no rule for the calls is given here.
Experiments:
[1] = resazurin metabolic signal in HepG2 cells – cell-based, resazurin fluorescence, 24 h, PK04 Diversity Set, profiling panel (AID 1172); conditions: HepG2 viability, higher = more signal; also: test concentration not given here
[2] = budding yeast growth changes without added modifier – OD600, strain BY4716, 24 h, basal condition, primary screen (AID 1173); conditions: S. cerevisiae BY4716 growth, OD600, 24 h; higher = more signal, called active from +8 up or from −8 down
[3] = viability profiling in MM1S myeloma cells – cell-based, resazurin fluorescence, basal, 24 h, PK04 Diversity Set, profiling panel (AID 1174); conditions: higher = more signal, called active from +8 up or from −8 down;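 also: MM1S multiple myeloma cell line; test concentration not given here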
[4] = molecular target: Dihydroorotate dehydrogenase (quinone), mitochondrial (Plasmodium falciparum (isolate 3D7)) (UniProt Q08210); experiment: inhibition of P. falciparum DHODH – biochemical, C-terminal His tag, absorbance 600 nm, primary screen (AID 1175); conditions: PfDHODH enzyme, DCIP absorbance 600 nm; higher = more signal, called active from +8 up or from −8 down;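 also: recombinant parasite enzyme with a five histidine tag at its C terminus; test concentration not given here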
Sequence of Dihydroorotate dehydrogenase (quinone), mitochondrial (Plasmodium falciparum (isolate 3D7)) (Q08210 whole entry, looked up): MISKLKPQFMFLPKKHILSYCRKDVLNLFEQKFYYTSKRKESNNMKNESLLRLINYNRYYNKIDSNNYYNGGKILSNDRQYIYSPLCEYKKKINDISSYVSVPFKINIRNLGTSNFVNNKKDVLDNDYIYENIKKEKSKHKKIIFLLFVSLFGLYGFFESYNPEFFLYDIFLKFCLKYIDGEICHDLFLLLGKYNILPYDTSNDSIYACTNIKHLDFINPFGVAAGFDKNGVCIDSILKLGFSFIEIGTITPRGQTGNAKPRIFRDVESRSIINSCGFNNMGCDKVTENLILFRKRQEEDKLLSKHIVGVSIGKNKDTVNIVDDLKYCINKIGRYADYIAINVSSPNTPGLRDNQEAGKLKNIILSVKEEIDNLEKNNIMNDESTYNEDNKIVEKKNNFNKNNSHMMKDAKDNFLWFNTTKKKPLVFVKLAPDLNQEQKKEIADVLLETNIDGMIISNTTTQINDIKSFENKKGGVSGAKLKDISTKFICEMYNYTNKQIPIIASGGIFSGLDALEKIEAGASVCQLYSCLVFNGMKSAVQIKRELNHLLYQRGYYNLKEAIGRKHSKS

[5] = inhibition of PAO1 biofilm formation – strain PAO1, LB-PBS medium, absorbance 600 nm, primary screen (AID 1176); also: test concentration not given here; conditions: P. aeruginosa PAO1 growth/biofilm, A600, 12 h; higher = more signal
[6] = growth modulation of vineyard yeast isolate – strain RM11-1a, OD600, basal, 24 h, primary screen (AID 1177);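 also: cultures grown under basal conditions with no added stressor; test concentration not given here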; conditions: S. cerevisiae RM11-1a growth, OD600, 24 h; higher = more signal, called active from +8 up or from −8 down
[7] = growth of efflux-deficient E. coli DRC39 – strain DRC39, OD650, 24 h, E. coli filamentation inducers, primary screen (AID 1178);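 also: growth measured as culture turbidity by optical density at 650 nm; test concentration not given here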; conditions: E. coli DRC39 acrAB, higher = more signal, called active from +8 up or from −8 down
[8] = growth of efflux-deficient E. coli DRC39 – strain DRC39, OD650, 48 h, E. coli filamentation inducers, primary screen (AID 1179);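 also: screen aims at cell division blockers that make cells filament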; conditions: E. coli DRC39 delta-acrAB growth, higher = more signal, called active from +8 up or from −8 down
[9] = viability profiling in RPMI8226 myeloma cells – cell-based, resazurin fluorescence, basal, 24 h, PK04 Diversity Set, profiling panel (AID 1180); conditions: higher = more signal;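 also: RPMI8826 multiple myeloma cell line at 5000 cells per well; test concentration not given here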
[10] = molecular target: E3 ubiquitin-protein ligase XIAP (Homo sapiens) (UniProt P98170); experiment: small molecules binding XIAP protein – biophysical, small-molecule microarray, fluorescence 635 nm, primary screen (AID 1181); conditions: higher = more signal;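 also: score merges 667 nm emission and signal to noise over triplicate slides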
Sequence of E3 ubiquitin-protein ligase XIAP (Homo sapiens) (P98170 whole entry, looked up): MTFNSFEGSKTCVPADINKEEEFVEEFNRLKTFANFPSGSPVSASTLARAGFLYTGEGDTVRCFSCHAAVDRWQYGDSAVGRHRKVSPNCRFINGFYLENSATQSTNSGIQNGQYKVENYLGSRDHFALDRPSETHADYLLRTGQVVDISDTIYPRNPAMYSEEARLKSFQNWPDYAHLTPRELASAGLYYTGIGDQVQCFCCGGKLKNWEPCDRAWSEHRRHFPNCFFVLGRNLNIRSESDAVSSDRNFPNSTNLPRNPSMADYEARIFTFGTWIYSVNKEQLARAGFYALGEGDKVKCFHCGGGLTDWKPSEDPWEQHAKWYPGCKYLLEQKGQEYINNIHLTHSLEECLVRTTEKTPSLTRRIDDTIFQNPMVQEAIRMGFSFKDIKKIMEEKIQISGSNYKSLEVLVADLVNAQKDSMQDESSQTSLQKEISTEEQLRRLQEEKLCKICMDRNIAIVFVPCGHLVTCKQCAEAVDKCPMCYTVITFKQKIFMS

SMILES | z-score [1] | z-score [2] | z-score [3] | composite z-score [4] | z-score [5] | z-score [6] | z-score [7] | z-score [8] | z-score [9] | composite z-score [10]
CCCCCC1=C2CNC(Cc3ccccc3)(C(=O)OC)C=C2C(C)C1=O (stereo not given) | -1.19 | 1.36 (inactive) | -1.79 (inactive) | -0.461 (inactive) | 0.026 (inactive) | 0.546 (inactive) | -0.767 (inactive) | -0.217 (inactive) | -1.5 | -0.138
COCCOC(=O)N1C(=O)[C@@]2(c3cc(C#CCCO)ccc31)[C@H](C(N)=O)[C@H]1C(=O)O[C@H](c3ccccc3)[C@H](c3ccccc3)N1[C@@H]2c1ccccc1OCCO | -0.231 | 1.11 (inactive) | -2.76 (inactive) | 0.754 (inactive) | 0.594 (inactive) | 2.34 (inactive) | 0.354 (inactive) | 0.449 (inactive) | -1.95 | -0.124
NC(=O)NCC#Cc1ccc2c(c1)[C@]1(C(=O)N2)[C@H](c2ccc(OCCO)cc2)N2[C@H](c3ccccc3)[C@H](c3ccccc3)OC(=O)[C@H]2[C@@H]1C(=O)O | -0.983 | -0.434 (inactive) | 0.117 (inactive) | -0.996 (inactive) | 1.01 (inactive) | -0.264 (inactive) | 0.427 (inactive) | -0.533 (inactive) | 0.15 | -0.0013
C=CCOC(=O)[C@@H]1[C@H]2C(=O)O[C@H](c3ccccc3)[C@H](c3ccccc3)N2[C@H](c2ccc(OCCOC(=O)[C@H]3C[C@H]4C(=O)N[C@@H](CCCCN(C)C)C(=O)N4[C@H]3c3ccc(O)cc3)cc2)[C@@]12C(=O)Nc1ccc(I)cc12 | -0.148 | -0.679 (inactive) | -0.467 (inactive) | -2.47 (inactive) | 1.34 (inactive) | 1.6 (inactive) | -0.466 (inactive) | 0.236 (inactive) | -0.431 | -0.224
COc1ccc([Si](C)(C)[C@H]2[C@H](CC(=O)N3Cc4ccccc4C[C@H]3CO)O[C@@]3(C(=O)N(c4ccccc4)c4ccccc43)[C@@H]2C)cc1 | 0.635 | -1.89 (inactive) | -2.45 (inactive) | -1.05 (inactive) | 0.0943 (inactive) | 0.578 (inactive) | 0.346 (inactive) | -0.288 (inactive) | -2.1 | -0.209
CN1C(=O)[C@@H]2[C@@H](CC(COc3ccccc3)=C3[C@@H](CCc4ccccc4)OB(O)C[C@@H]32)C1=O | -0.418 | -1.87 (inactive) | -0.675 (inactive) | -0.399 (inactive) | 0.2 (inactive) | -0.0646 (inactive) | 0.0204 (inactive) | -0.0443 (inactive) | -0.861 | -0.02
C=C(COC)/C(=C/C[C@@H](OC(C)=O)c1ccccc1OCCO)c1cnc2ccccc2c1 | -1.15 | -2.19 (inactive) | -0.975 (inactive) | -7.89 (inactive) | -0.104 (inactive) | 0.315 (inactive) | -1.17 (inactive) | -0.828 (inactive) | -0.3 | 0.0739
CC(C)C[C@@H]1NC(=O)[C@@]23C(=O)N[C@@H](Cc4ccccc4)C2[C@H](C)[C@@]2(C)O[C@H]2C3/C=C/C/C=C\CNC(=O)CNC1=O (stereo not given in full) | -0.62 | -1.68 (inactive) | 0.308 (inactive) | -0.658 (inactive) | 0.437 (inactive) | -0.773 (inactive) | -0.229 (inactive) | -0.911 (inactive) | -0.139 | -0.105
O=C1O[C@H](Cc2ccccc2)[C@@H]2[C@H]3C=CCCC=C3CN2[C@H]1Cc1ccc(O)cc1 | 1.28 | -2.92 (inactive) | 0.303 (inactive) | -0.259 (inactive) | 0.118 (inactive) | -0.0533 (inactive) | 0.616 (inactive) | 0.746 (inactive) | -0.095 | 0.269
CN(C)C(=O)[C@]1(Cc2ccccc2)N=C(c2ccc(OCCCO)cc2)O[C@@H]1c1ccccc1CN=[N+]=[N-] | 0.432 | -1.3 (inactive) | -0.0662 (inactive) | -0.979 (inactive) | -0.248 (inactive) | 0.22 (inactive) | -0.348 (inactive) | 0.686 (inactive) | 0.431 | 0.0651
[N-]=[N+]=Nc1ccccc1[C@@H]1OC(c2ccc(OCCCO)cc2)=N[C@]1(Cc1ccccc1)C(=O)NCCN1CCOCC1 | -0.158 | -2.57 (inactive) | -1.37 (inactive) | 0.417 (inactive) | -0.441 (inactive) | -0.158 (inactive) | 0.826 (inactive) | -0.382 (inactive) | -1.73 | -0.0663
C=CCOC(=O)[C@H]1[C@@H]2C(=O)O[C@@H](c3ccccc3)[C@@H](c3ccccc3)N2[C@@H](c2ccc(OCCOC(=O)[C@@H]3C[C@@H]4C(=O)N[C@@H](CCCCNC(C)=O)C(=O)N4[C@@H]3c3cccc(OCCO)c3)cc2)[C@]12C(=O)Nc1ccccc12 | -0.16 | 1.19 (inactive) | 0.222 (inactive) | 0.277 (inactive) | 2.87 (inactive) | 1.52 (inactive) | 0.253 (inactive) | 0.0636 (inactive) | 0.147 | 0.0623
